{
  "source": "paper PMC8384837",
  "about": "“Expanding the binding specificity for RNA recognition by a PUF domain”",
  "assay_in_all_cases": "yeast three-hybrid, YBZ-1, SC-Leu-His + 0.5 mM 3-AT, 4 days",
  "settings_in_all_cases": "tags: N-Gal4 AD-HA kept; label: inside an RPR1-promoter hybrid RNA with tandem MS2 sites; ssRNA",
  "key": {"PUM1 PUF domain R5-KNL": {"target": "PUM1 PUF domain R5-KNL (Homo sapiens, UniProt Q14671 828-1176, C1007K;R1008N;Q1011L)", "in_short": "(§1)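 Each repeat of the Pumilio-1 PUF domain was randomized at its three base-contacting residues, and these libraries were co-expressed from a centromeric plasmid with matching RNA elements in strain YBZ-1. After four days on SC-Leu (input) or SC-Leu-His + 0.5 mM 3-AT (selection), the repeat regions were PCR-amplified and Illumina-sequenced. The interaction score compares variant frequency between input and selection as a log change, computed in log2 with a pseudocount of 1 for absent variants.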"}, "PUM1 PUF domain R5-RCD": {"target": "PUM1 PUF domain R5-RCD (Homo sapiens, UniProt Q14671 828-1176, C1007R;R1008C;Q1011D)", "in_short": "as §1"}, "PUM1 PUF domain R5-KRA": {"target": "PUM1 PUF domain R5-KRA (Homo sapiens, UniProt Q14671 828-1176, C1007K;Q1011A)", "in_short": "as §1"}, "PUM1 PUF domain R2-RRV": {"target": "PUM1 PUF domain R2-RRV (Homo sapiens, UniProt Q14671 828-1176, N899R;Y900R;Q903V)", "in_short": "as §1"}, "PUM1 PUF domain R4-DRI": {"target": "PUM1 PUF domain R4-DRI (Homo sapiens, UniProt Q14671 828-1176, N971D;H972R;Q975I)", "in_short": "as §1"}, "PUM1 PUF domain R3-SSQ": {"target": "PUM1 PUF domain R3-SSQ (Homo sapiens, UniProt Q14671 828-1176, C935S;R936S)", "in_short": "as §1"}, "PUM1 PUF domain R3-VCI": {"target": "PUM1 PUF domain R3-VCI (Homo sapiens, UniProt Q14671 828-1176, C935V;R936C;Q939I)", "in_short": "as §1"}, "PUM1 PUF domain R3-LRL": {"target": "PUM1 PUF domain R3-LRL (Homo sapiens, UniProt Q14671 828-1176, C935L;Q939L)", "in_short": "as §1"}, "PUM1 PUF domain R1-KYV": {"target": "PUM1 PUF domain R1-KYV (Homo sapiens, UniProt Q14671 828-1176, S863K;R864Y;Q867V)", "in_short": "as §1"}},
  "data": [
    {"sequence": "GGCUAGAACUAGUGGAUCCCCCGGCGCCCGGCGGCUCGAGCCCGGGUAAGUGUCAAUAGUCUGCAUGCCGCCGGGCGCCAUGCCUGCAGGUCGACUCUAGAAAACAUG", "values": [
      {"measurement": "binding signal", "setting": "PUM1 PUF domain R5-KNL", "value": "4.73 log2 enrichment (interaction score)"},
      {"measurement": "binding signal", "setting": "PUM1 PUF domain R5-RCD", "value": "3.7 log2 enrichment (interaction score)"},
      {"measurement": "binding signal", "setting": "PUM1 PUF domain R5-KRA", "value": "2.92 log2 enrichment (interaction score)"}
    ]},
    {"sequence": "GGCUAGAACUAGUGGAUCCCCCGGCGCCCGGCGGCUCGAGCCCGGGUAAGUGUAAAGAGUCUGCAUGCCGCCGGGCGCCAUGCCUGCAGGUCGACUCUAGAAAACAUG", "values": [
      {"measurement": "binding signal", "setting": "PUM1 PUF domain R2-RRV", "value": "2.5 log2 enrichment (interaction score)"}
    ]},
    {"sequence": "GGCUAGAACUAGUGGAUCCCCCGGCGCCCGGCGGCUCGAGCCCGGGUAAGUGUAAAUAGUCUGCAUGCCGCCGGGCGCCAUGCCUGCAGGUCGACUCUAGAAAACAUG", "values": [
      {"measurement": "binding signal", "setting": "PUM1 PUF domain R4-DRI", "value": "5.23 log2 enrichment (interaction score)"},
      {"measurement": "binding signal", "setting": "PUM1 PUF domain R3-SSQ", "value": "2.66 log2 enrichment (interaction score)"},
      {"measurement": "binding signal", "setting": "PUM1 PUF domain R3-VCI", "value": "2.74 log2 enrichment (interaction score)"}
    ]},
    {"sequence": "GGCUAGAACUAGUGGAUCCCCCGGCGCCCGGCGGCUCGAGCCCGGGUAAGUGUAAUUAGUCUGCAUGCCGCCGGGCGCCAUGCCUGCAGGUCGACUCUAGAAAACAUG", "values": [
      {"measurement": "binding signal", "setting": "PUM1 PUF domain R3-LRL", "value": "0.28 log2 enrichment (interaction score)"}
    ]},
    {"sequence": "GGCUAGAACUAGUGGAUCCCCCGGCGCCCGGCGGCUCGAGCCCGGGUAAGUGUAAGUAGUCUGCAUGCCGCCGGGCGCCAUGCCUGCAGGUCGACUCUAGAAAACAUG", "values": [
      {"measurement": "binding signal", "setting": "PUM1 PUF domain R3-LRL", "value": "2.89 log2 enrichment (interaction score)"}
    ]},
    {"sequence": "GGCUAGAACUAGUGGAUCCCCCGGCGCCCGGCGGCUCGAGCCCGGGUAAGUGUUAAUAGUCUGCAUGCCGCCGGGCGCCAUGCCUGCAGGUCGACUCUAGAAAACAUG", "values": [
      {"measurement": "binding signal", "setting": "PUM1 PUF domain R5-RCD", "value": "2.68 log2 enrichment (interaction score)"},
      {"measurement": "binding signal", "setting": "PUM1 PUF domain R5-KRA", "value": "0.81 log2 enrichment (interaction score)"}
    ]},
    {"sequence": "GGCUAGAACUAGUGGAUCCCCCGGCGCCCGGCGGCUCGAGCCCGGGUAAGUGUAAAUUGUCUGCAUGCCGCCGGGCGCCAUGCCUGCAGGUCGACUCUAGAAAACAUG", "values": [
      {"measurement": "binding signal", "setting": "PUM1 PUF domain R1-KYV", "value": "2.06 log2 enrichment (interaction score)"}
    ]}
  ]
}
